In PubChem BioAssay (NCI) one finds growth data, which are given here for 40 compounds.

This is part of a sample that, as a whole, favours compounds with a hit. Of some 83,000 tested, about 20% had one in any assay.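 Activity criterion: percent growth below 10, measured after cells in 96-well plates were exposed to a single compound concentration for 48 hours.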 Values without a mark were called inactive. The source made the active and inactive calls.

The subject of this assay is MDA-MB-468 breast. The assay can be described thus: NCI-60 one-dose screen, 48 h (100 = growth as untreated, 0 = no growth, -100 = all killed). The note with it: 10 µM unless noted.
On to `c1ccc(CNc2nc(Nc3ccccc3)nc3ccccc23)cc1`, for which the growth was 13.2%.

As to `CCCC1(c2ccccc2)NC(=O)NC1=O` (stereo not given), the growth was 104%.

In the case of `CN(C)CCCn1c2c(c3cc(-c4cccc(S(N)(=O)=O)c4)ccc3c1=O)C(=O)c1ccccc1-2`, the growth was 88.5%.

As for `COc1cc(C2=NN(C=O)C(c3cccc(Nc4ccnc5cc(C(F)(F)F)ccc45)c3)C2)cc(OC)c1OC` (stereo not given), the growth was 42.8%.

Regarding `C=CCOc1cccc(/C=C2\SC(=S)N(C3CC(=O)N(c4ccc(Br)cc4)C3=O)C2=O)c1` (stereo not given), the growth is 111%.

Turning to `CCCCCCCCCCCC1=NC(C)(C)CN1C(C)C`, the growth was -1.36% (active).

Consider `COc1ccc(C2=Nc3c(N)ncnc3NC(c3cccc(Nc4ccnc5cc(C(F)(F)F)ccc45)c3)C2)cc1` (stereo not given), for which the growth is 46.9%.

With `Cc1cc(C=O)c(C)c2c1[nH]c1ccccc12`, the growth is 68.1%.

`O=C(O)c1ccccc1Cc1ccc2c(c1)CCCC2`: the growth is 99.6%.

`CCN(CC)C(=O)O/N=C(/C)c1ccccc1`: the growth is 96.5%.

Take `O=C1N[C@H]2[C@H](CS[C@H]2CCCCC(=O)N(CCP(c2ccccc2)c2ccccc2)CCP(c2ccccc2)c2ccccc2)N1`: the growth is 33.8%.

Consider `O=[N+]([O-])CC(c1ccccc1)c1c[nH]c2ccccc12` (stereo not given), for which the growth is 22.7%.

Consider `Cc1ccc(Cn2c(N3CCC(C(=O)NCc4cccs4)CC3)nc3ccccc32)cc1`, for which the growth is 95.3%.

For the compound `O=C1C=CN2C(=O)CC=CC2[C@@H]1O` (stereo not given in full), the growth was 110%.

On to `COC(=O)c1cc2c3c(cc(O)c2[nH]1)N(C(=O)C1Cc2cc(OC)c(OC)c(OC)c2N1)CC3CCl` (stereo not given), for which the growth is -41.8% (active).

Consider `COc1ccc(-c2nsc3c2NC(=O)CC3c2cccc(F)c2)cc1` (stereo not given), for which the growth was 19.7%.

As for `CCN(CC)CCCCCNc1cc(OC(=O)c2ccc(Cl)cc2)cc2cccnc12`, the growth is 71.6%.

Take `O=C(Nc1cccc(-n2ccc3c(NC(=O)c4ccccc4)nccc32)c1)c1ccc(Cl)c(Cl)c1`: the growth is -94.1% (active).

On to `COc1c(O)c2c3c(c1OC)-c1ccccc1CC3N(S(=O)(=O)c1ccc(C)cc1)CC2` (stereo not given), for which the growth is 37.1%.

With `CC(C)(O)CCl`, the growth was 103%.

Consider `COc1cc2c3c(n(CCCN4CCCCC4)c(=O)c2cc1OC)-c1cc2c(cc1C3=O)OCO2`, for which the growth is -84% (active).

Turning to `CCOC(=O)c1sc(N)c(C(=O)OCC)c1C`, the growth was 59.4%.

As to `CCC(C)[C@H](NC(C)=O)C(=O)N[C@@H](CCCNC(=N)N)C(=O)N[C@@H](CCCCN)C(=O)N[C@@H](CC1CCC(O)CC1)C(=O)NC(C(=O)N[C@@H](CCSC)C(=O)N[C@@H](CCCNC(=N)N)C(=O)N[C@@]1(C)CCC/C=C\CCC[C@@](C)(C(=O)NC(C(=O)N[C@@H](CCC(=O)O)C(=O)N[C@@H](CC(C)C)C(=O)N[C@H](C(=O)N[C@@H](CCC(=O)O)C(N)=O)C(C)C)[C@@H](C)O)NC(=O)[C@H](CCC(N)=O)NC(=O)[C@H](CC(C)C)NC(=O)[C@H](CC(C)C)NC1=O)[C@@H](C)O` (stereo not given in full), the growth is 99.7%.

For the compound `C/C(=N/NC(=O)Cn1c2ccccc2c2ccncc21)c1cccs1`, the growth is 105%.

Consider `COc1cc(C2NC(c3ccc(Cl)cc3)C(C)/C(=N/NC(N)=S)C2C)cc(OC)c1OC` (stereo not given), for which the growth is 88%.

Turning to `CN1C(=O)NC(Cc2c[nH]c3c(Cl)cccc23)C1=O` (stereo not given), the growth is 110%.

As to `COc1ccc2cc(/C=C3\N=C(c4cc(OC)c(OC)c(OC)c4)OC3=O)c(OC)nc2c1`, the growth is 108%.

On to `Cc1c(Cl)c(C)c(Cc2c(C)c(Cl)c(C)c(Cl)c2O)c(O)c1Cl`, for which the growth was -8.25% (active).

As to `Cc1nn(-c2ccccc2)c2nc(Cl)c(C=O)c(-c3ccccc3)c12`, the growth is 94.7%.

On to `N=C(N)c1ccc(-c2ccc(-c3ccc(Cl)cc3Cl)s2)cc1F`, for which the growth was -63.5% (active).

`CCC(CC(C)C)Nc1ccc(NC(CC)CC(C)C)cc1` (stereo not given): the growth is 71.3%.

As to `CNC(=O)c1c(NC(=O)c2ccccc2C(F)(F)F)sc2c1CCC(=O)C2`, the growth is 25.1%.

For the compound `COc1ccc(/C(=C(\c2ccccc2)[N+](=O)[O-])c2ccc(OCCN3CCCC3)cc2)cc1`, the growth is 68.1%.

`COc1cc2ncnc(Oc3ccc(NC(=O)Nc4ccc(CN5CCOCC5)c(C(F)(F)F)c4)c4ccccc34)c2cc1OC`: the growth is -12.3% (active).

Take `CN(CCC(=O)/C(=C\c1ccccc1)c1ccc(Cl)cc1)Cc1ccccc1`: the growth was -35.2% (active).

With `COC1=CC(=O)c2nc(Cl)ccc2C1=O`, the growth is -51% (active).

As for `Nc1ccc(S(=O)(=O)O)c2cc(S(=O)(=O)O)cc(O)c12`, the growth is 106%.

`O=NN(CC(=O)N/N=C/C=C\c1ccccc1)CC(=O)N/N=C/C=C/c1ccccc1`: the growth is 91.1%.

`COc1ccc(/C=C2\C(=O)N=C3N2NC(c2cc(Br)ccc2O)C=C(C)N3c2ccccc2)cc1` (stereo not given): the growth was 90.7%.

For the compound `Cc1ccc(OCCn2c(C)nn(-c3ccc(Cl)cc3)c2=O)cc1`, the growth was 124%.
